Data published in PubChem BioAssay (NCI).
Values joined by “and” are separate entries in the source; they are usually repeats but may differ in a detail not shown here. Equal entries are not always repeated. Compounds without any hit were thinned out: in the full panel of roughly 83,000, 20% have a hit.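 Negative percent growth values reflect cell death: -40 means 40% of the cells present at the start died, and -100 means all died.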 Active and inactive are the calls of the source. Rule for the calls: active = growth percent below 10; inactive = the rest.

Tested on: HL-60(TB) leukemia
Assay: NCI-60 one-dose screen, 48 h (100 = growth as untreated, 0 = no growth, -100 = all killed)
Settings: 10 µM unless noted

Row | SMILES | growth
1 | Nc1nc(=S)c2[nH]cnc2[nH]1 | 13.9% (inactive) and -13.4% (active)
2 | CCCCCCNc1cc(C)nc2ccc(OC)cc12 | 63.3% (inactive)
3 | c1cc(CNCCNCc2ccncc2)ccn1 | 75.8% (inactive)
4 | O=C(Nc1ccc(CN2CCOCC2)cc1)c1ccc(-c2cc(Cl)ccc2Cl)o1 | 28.8% (inactive)
5 | O=C(Nc1ccc(-n2cc(-c3ccncc3)c(-c3ccc(Cl)c(O)c3)n2)cc1)c1cc(C(F)(F)F)cc(C(F)(F)F)c1 | 52.6% (inactive)
6 | COc1ccc2cc(-c3ccc(NC(C)=O)c(=O)o3)ccc2c1 | 95.1% (inactive)
7 | ClCc1ccc(-c2ccc(Cn3cnc4nc(Cl)nc(Cl)c43)cc2)cc1 | -78.9% (active)
8 | COC(=O)c1c2c(c(C)[n+]([O-])c1C)C(=O)C=C(NCc1ccc(F)cc1)C2=O | -29.4% (active)
9 | COc1ccc2c(c1)NC1=C(C(=O)OC1)C2c1cc(OC)c2c(c1)OCO2 (stereo unspecified) | 0.722% (active)
10 | CC(C)CCC(=O)[C@@H](C)[C@H]1[C@@H](OC2OCC(O)C(O)C2NS(C)(=O)=O)C[C@H]2[C@@H]3CC=C4C[C@@H](O)CC[C@]4(C)[C@H]3CC[C@]12C (stereo partly specified) | 7.32% (active)
11 | O=C(Nc1ccccc1)Nc1cccc(Oc2nnc(Cl)c3ccccc23)c1 | 12.1% (inactive)
12 | CC(C)(O)C#CC#CC(C)(C)O | 104% (inactive)
13 | CCOC(=O)NC(N)=O | 92.4% (inactive)
14 | N#Cc1c(-c2ccc(Cl)cc2)c(C#N)c2c(C#N)c(N)nn2c1N | 85.8% (inactive)
15 | CC(=O)Oc1cc(C(C)C)c(OCCN(C)C)cc1C | 131% (inactive)
16 | O=C(OCc1ccc2c(Cl)cc(Cl)c(O)c2n1)n1cncn1 | 17.7% (inactive)
17 | O=C1Nc2ccccc2/C1=C/c1cn(C(=O)c2c(Cl)cccc2Cl)c2ccccc12 | 72.1% (inactive)
18 | CCC(=O)Oc1ccc(-c2ccccc2)cc1Br | 96.5% (inactive)

Row | SMILES | growth
19 | C=C(C)[C@@H]1CC[C@]2(C(=O)O)CC[C@]3(C)[C@H](CC[C@@H]4[C@@]5(C)C[C@@H](Cc6cn(CCO[C@@H]7O[C@H](COC(C)=O)[C@H](OC(C)=O)[C@H](OC(C)=O)[C@H]7OC(C)=O)nn6)[C@H](O)C(C)(C)[C@@H]5CC[C@]43C)[C@@H]12 | 37.9% (inactive)
20 | O=C(NCCc1ccccc1)/C(=C\c1ccc(Cl)cc1Cl)NC(=O)c1ccccc1 | 112% (inactive)
21 | CCOC(=O)C12CCCC1=CC(=O)CC2 (stereo unspecified) | 100% (inactive)
22 | ClCCn1c(CCl)nc2ccc(Cl)cc21 | -69% (active)
23 | CC(C)(C)c1ccc(O)c(CNC2CCCCC2)c1 | 74.8% (inactive) and 77.1% (inactive)
24 | Cc1sc2nc(NCCc3c[nH]c4ccc(Cl)cc34)[nH]c(=O)c2c1C | 7.05% (active)
25 | COC(=O)Nc1nc2ccc(C(=O)c3ccccc3)cc2[nH]1 | 7.13% (active) and -59.3% (active) and -3.38% (active)
26 | O=C(Nc1ccccc1)Oc1c(Cl)c(Cl)c(Cl)c(Cl)c1Cl | 86.8% (inactive) and 92.2% (inactive)
27 | O=C(NNC(=O)c1ccc(-n2cc(-c3ccccc3)nn2)cc1)Nc1ccccc1 | 95.4% (inactive)
28 | Nc1c(C(=O)c2ccc(Br)cc2)sc2nc3c(cc12)CCCC3 | 94.7% (inactive)
29 | N#C/C(=C\c1ccc(-c2ccc(Cl)cc2)o1)C(=O)Nc1ncc(Cc2ccc(Cl)cc2)s1 | 80.1% (inactive)
30 | COC(=O)/C(CCC=C(C)C)=C1\[C@@H](OC(C)=O)C[C@@]2(C)[C@H]1C[C@@H](O)[C@H]1[C@@]3(C)CC[C@H](NCCN)[C@@H](C)[C@@H]3CC[C@@]12C | -47.4% (active)
31 | Nc1n[nH]c2ccc([C@H]3[C@@H]4C5CCC(C5)[C@@H]4c4c(ccc5[nH]ncc45)N3S(=O)(=O)C3CC3)cc12 (stereo partly specified) | -19.6% (active)
32 | O=C1C=Cc2ncccc2C1=O | 57.7% (inactive)
33 | O=S(=O)(Nc1nccs1)c1ccc(Nc2nc(-c3ccncc3)cs2)cc1 | 98.6% (inactive)
34 | O=[N+]([O-])c1ccc(/C=N\NC(=S)Nc2ccc(F)cc2)cc1 | 114% (inactive) and 82.5% (inactive)
35 | CN1CCN(C(=O)[C@]2(C)CC[C@]3(C)CC[C@]4(C)C(=CC(=O)[C@@H]5[C@@]6(C)CCC(=O)NC(C)(C)[C@@H]6CC[C@]54C)[C@@H]3C2)CC1 | 95.7% (inactive)
36 | CCN1CCN(CCNc2nccc(-c3c(-c4cccc(O)c4)nc4sccn34)n2)S1(=O)=O | 64% (inactive) and 91.9% (inactive)
